In ChEMBL document CHEMBL3433997, “St. Jude Leishmania screening dataset” (2016):

How the values were obtained:
Format in all cases: functional
[1] = target: Solute carrier family 2, facilitated glucose transporter member 1 (Homo sapiens) (UniProt P11166); test: ST_JUDE_LEISH: Cytotoxicity at 2uM final concentration against transgenic Leishmania Mexicana promastigotes LmGLUT1 that are glucose transport deficient and complemented with the human glucose transporter GLUT1. Activity is measured by DNA content using SYBR green in vitro
[2] = target: Hexose transporter 1 (Plasmodium falciparum) (UniProt O97467); test: ST_JUDE_LEISH: Cytotoxicity at 2uM final concentration against transgenic Leishmania Mexicana promastigotes LmPfHT that are glucose transport deficient and complemented with the Plasmodium falciparum hexose transporter. Activity is measured by DNA content using SYBR green in vitro
[3] = target: Glucose transporter (Leishmania mexicana) (UniProt O61059); test: ST_JUDE_LEISH: Cytotoxicity at 2uM final concentration against transgenic Leishmania Mexicana promastigotes LmGT2 that are glucose transport deficient and complemented with the L. Mexicana glucose transporter 2. Activity is measured by DNA content using SYBR green in vitro

Sequence of Solute carrier family 2, facilitated glucose transporter member 1 (Homo sapiens) (P11166 whole entry): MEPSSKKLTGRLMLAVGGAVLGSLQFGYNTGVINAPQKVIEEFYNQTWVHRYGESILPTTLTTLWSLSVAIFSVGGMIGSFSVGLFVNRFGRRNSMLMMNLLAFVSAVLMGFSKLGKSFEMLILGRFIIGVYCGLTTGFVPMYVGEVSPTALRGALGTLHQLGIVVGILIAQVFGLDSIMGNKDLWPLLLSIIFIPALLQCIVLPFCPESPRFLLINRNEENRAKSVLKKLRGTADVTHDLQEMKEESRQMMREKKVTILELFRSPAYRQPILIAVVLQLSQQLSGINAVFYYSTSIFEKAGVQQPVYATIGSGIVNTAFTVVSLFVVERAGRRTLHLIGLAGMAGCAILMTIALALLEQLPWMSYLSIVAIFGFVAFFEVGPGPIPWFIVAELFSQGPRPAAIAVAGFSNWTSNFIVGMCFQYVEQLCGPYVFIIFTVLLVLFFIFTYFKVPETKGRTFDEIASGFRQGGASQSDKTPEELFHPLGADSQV

| Structure (SMILES) | inhibition [1] [%] | inhibition [2] [%] | inhibition [3] [%] |
| --- | --- | --- | --- |
| CCCCN(Cc1cc(Cl)c(OCC)c(OC)c1)c1ccc(C(O)(C(F)(F)F)C(F)(F)F)cc1 | -0.54 | -0.97 | -2.65 |
| Cc1cc(C(=O)NC2CCN(CC3(c4ccccc4)CCCCC3)CC2)on1 | 1.62 | 0.59 | -0.45 |
| CC(C)C[C@H]1C(=O)N[C@H](C2Cc3ccccc3C2)C(=O)N1[C@@H](C(=O)Nc1ccccc1OCc1ccccc1)c1ccc(F)cc1F | 0.86 | -0.17 | -0.16 |
| c1ccc(CN2CCC(NCc3ccc(-c4ccc(CNC5CCCC5)cc4)cc3)CC2)cc1 | 1.73 | 1.09 | 0.48 |
| CCc1ccc2c(c1O)CCN(C)C2Cc1ccccc1Cl (configuration not stated) | 8.14 | 5.29 | 11.8 |
| CCCCCCN1CCC(CNCc2cccc(Cl)c2)CC1 | 1.66 | 2.08 | 1.97 |
| CC(=O)N(C)C1CCN(Cc2cccc(-c3ccc(-c4nc5cc(F)ccc5[nH]4)cc3)c2)C1 (configuration not stated) | 3.46 | 2.4 | 3.15 |
| Oc1ccc2[nH]cc(C3CCN(CCCNCc4ccc(-c5ccccc5)cc4)CC3)c2c1 | 5.26 | 8.52 | 2.61 |
| CC(C)NCc1cccc(-c2ccc(NC(=O)c3ccc(C#N)cc3)cc2)c1 | 14.9 | 12.1 | 10 |
| Fc1ccc2c(NN=Cc3ccc(Cl)cc3)ccnc2c1 | 10.8 | 10.9 | 6.76 |
| CC(C)c1ccc(S(=O)(=O)Nc2cccc(CCN3CCC(N4CCCCC4)CC3)c2)cc1 | 38 | 4.08 | 1.03 |
| NC(=O)c1cnc2ccc(-c3cncs3)cc2c1Nc1ccc(F)c(Cl)c1 | 1.94 | 2.75 | 1.95 |
| COC(=O)c1ccc(NC(=O)Nc2cccc(CCNCc3ccccc3)c2)cc1 | -0.06 | -0.8 | -1.41 |
| Cc1nc(N)nc(N)c1-c1ccc2ccccc2c1 | -1.96 | -1.02 | -2.1 |
| Cc1ccc(F)c(OCC2CCN(c3ncc(C(=O)NC4CC4)cc3Cl)CC2)c1 | -1.14 | 2.1 | 1.1 |
| c1csc(-c2nc(N3CCCC3)ncc2-c2ccsc2)n1 | 0.85 | -0.18 | 1.26 |
| O=C(Nc1cccc(F)c1)c1ccc(C(=O)NC2CCN(CC3CCCCC3)C2)cc1 (configuration not stated) | 11.1 | 9.73 | 8.76 |
| Cc1ncccc1C(=O)Nc1ccc(-c2cccc(-c3nc4cccc(C)c4[nH]3)c2)cc1 | 0.98 | 0.96 | 3.38 |
| O=C(Nc1cccc(-c2ccc(-c3nc4cc(C(F)(F)F)ccc4[nH]3)cc2)c1)c1csnn1 | 5.44 | 8 | 0.51 |
| Cc1cc(CN2CC[C@H](NC(=O)c3ccc(Cl)c(Cl)c3)C2)ccc1OC1CCN(C)C1 (some centres not stated) | -0.24 | 0.72 | -0.09 |

| Structure (SMILES) | inhibition [1] [%] | inhibition [2] [%] | inhibition [3] [%] |
| --- | --- | --- | --- |
| COc1ccc2cc(C(C)NC3CCN(c4cccc(NC(=O)c5ccncc5)c4)CC3)ccc2c1 (configuration not stated) | 0.03 | -0.06 | -1.47 |
| O=C1c2ccccc2CN1CCCN1CCC(Oc2ccc(F)cc2)CC1 | -2.87 | -2.18 | -3.86 |
| COc1cc(NC(=O)N2CCOC(CCN3CCC(c4ccccc4)CC3)(c3ccc(Cl)c(Cl)c3)C2)cc(OC)c1 (configuration not stated) | 0.76 | 1.73 | -1.37 |
| CCN(CCCN1CCCCC1)c1cc(C)nc(Nc2cccc3c2CCCC3)n1 | 3.95 | 2.39 | 1.57 |
| CN(C)c1ccc(-c2csc(C(=O)NCC3CCN(Cc4ccc(C(C)(C)C)cc4)C3)c2)cc1 (configuration not stated) | -1.07 | -1.85 | -1.57 |
| CS(=O)(=O)NCCCNCc1cccc(-c2ccc(-c3nc4ccccc4[nH]3)s2)c1 | 12.1 | 11.8 | 11 |
| Cc1cc(C(=O)Nc2ccc(OCc3ccccc3)cc2)on1 | -1.56 | -2.29 | 0.64 |
| Fc1ccc(CNc2ccc3ncc(-c4cccnc4)n3n2)cc1 | 2.61 | 2.21 | 0.67 |
| O=c1cc(NCCC2CC=CCN2Cc2ccc(Cl)c(Cl)c2)[nH]c2ccccc12 (configuration not stated) | 1 | 0.33 | -0.25 |
| CC(CN1CCN(C)CC1)C(=O)Nc1ccc(-c2cccc(-c3nc4cc(F)ccc4[nH]3)c2)cc1 (configuration not stated) | 2.46 | 2.1 | 5.11 |
| CCN(CC)CCN(Cc1ccc(-c2ccc(C(F)(F)F)cc2)nc1)C(=O)Cn1c(SCc2ccc(F)cc2)nc(=O)c2sccc21 | 1.92 | 1.65 | 1.84 |
| Cc1nc(Nc2ccc(C)c(Cl)c2)c2c(C)noc2n1 | 5.28 | 4.91 | 4.71 |
| CCOC(=O)CC[C@@H](NC(=O)c1ccc(NCc2ccc3ccc4nc(C)[nH]c(=O)c4c3c2)cc1F)C(=O)N[C@@H](Cc1c[nH]c2ccccc12)C(=O)OCC | 1.56 | 1.89 | 3.35 |
| CC(=O)Nc1ccc(C(=O)Nc2cccc(-c3ccc(-c4nc5cc(F)ccc5[nH]4)cc3)c2)cn1 | -1.01 | 2.17 | 0.38 |
| O=C(NC1CCN(CCC(NC(=O)c2ccccc2)c2ccc(Cl)c(Cl)c2)CC1)c1ccc(Cl)cc1 (configuration not stated) | 3.39 | 2.33 | 1.88 |
| COCCNCc1cccc(-c2ccc3nccc(Nc4cc(O)ccc4C)c3c2)c1 | 3.68 | 4.21 | 4.38 |
| c1ccc(Oc2ccc(Nc3nc(NCCc4c[nH]cn4)nc(NC4CCCC4)n3)cc2)cc1 | 5.3 | 5.86 | 6.19 |
| CC(C)(C)C(=O)Nc1ccc(C(=O)Nc2cccc(-c3nc4ccccc4[nH]3)c2)cc1 | 1.87 | 0.85 | -0.79 |
| CCC[C@@H](/C=N/N(C)C(=O)OC(C)(C)C)NC(=O)[C@H](CC(C)C)NC(=O)c1cc2cccc(OC)c2o1 | 3.02 | 3.92 | 0.27 |
